Compound activity from PubChem BioAssay.
An excerpt weighted towards active compounds, which were near 1.2% of everything screened.
aGal spleen mod: alpha-galactosidase A (human) modulation; P06280; Potency, µM (doses to about 80 µM), without a hit: top-dose activity change, negative = inhibition, actives largely listed as inhibitors; actives 0.008% (n = 240,000); AID 2107; human spleen homogenate, 4MU-alpha-Gal fluorescence, 40 min;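 note: potency is the fitted concentration of half-maximal effect; 0% = enzyme with vehicle and -100% = no enzyme basal signal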
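Human spleen homogenate (1 ug) was the enzyme source, with 4-methylumbelliferyl-alpha-D-galactopyranoside (1 mM final) in pH 5.0 citrate buffer with 0.01% Tween-20. Compounds were titrated; after 40 min at 37C, NaOH/glycine stop, 4-MU fluorescence read; AC50 from Hill fits.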
HttQ103 aggreg: reduces HttQ103-GFP aggregates in PC12 cells | PC12 HttQ103-GFP aggregates, Acumen cytometry, 40 h | Potency, µM (highest dose often 46.1 µM), inactives show at the top dose activity change, negative = inhibition, most hits filed as inhibitors | actives 1.1% (n = 220,000) | AID 1688; note: potency is the fitted concentration of half-maximal effect; % is set by controls: 0 for no effect and ±100 for the full control effect; nearly all actives have a fitted effect of over 60% in size
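Steps: seed 1500 PC12 HTTQ103-GFP cells/well; add tebufenozide, 100 nM final; add compound titration; add ATPLite reagent; quantify GFP aggregates by laser scanning cytometry.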
GLA inh pH 4.5: inhibitors of human alpha-galactosidase A at pH 4.5. P06280. purified enzyme, 4-MU-alpha-Gal fluorescence, pH 4.5. activity change, negative = inhibition, % at 105 µM. 230,000 tested, under 10 active;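 note: 0% = full activity with enzyme and -100% = basal without enzyme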
Target sequence (P06280 whole entry, looked up): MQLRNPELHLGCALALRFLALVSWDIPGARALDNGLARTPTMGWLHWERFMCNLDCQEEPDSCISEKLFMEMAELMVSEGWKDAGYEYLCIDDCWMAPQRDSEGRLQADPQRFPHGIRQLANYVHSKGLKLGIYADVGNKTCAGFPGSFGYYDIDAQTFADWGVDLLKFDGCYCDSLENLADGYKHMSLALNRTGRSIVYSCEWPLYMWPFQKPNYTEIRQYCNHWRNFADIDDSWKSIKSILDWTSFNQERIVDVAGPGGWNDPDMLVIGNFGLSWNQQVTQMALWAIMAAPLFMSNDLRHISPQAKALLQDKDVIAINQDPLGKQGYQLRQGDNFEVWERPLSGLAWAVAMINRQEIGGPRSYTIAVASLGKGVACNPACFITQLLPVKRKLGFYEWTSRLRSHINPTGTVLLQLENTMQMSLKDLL
HTT ATP protect: Huntington cell model cytoprotection by ATP luminescence; PC12 HTT-Q103 induced, cytoprotection, ATP luminescence, 40 h; actives 0.14% (n = 230,000); AID 1471; Potency, µM (doses to about 56.4 µM), without a hit: cytoprotection (ATP increase), actives largely listed as activators; note: potency is the fitted concentration of half-maximal effect; % of control where 0% means no effect; nearly all actives have a fitted effect of over 45% in size
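Readout: ATPlite luminescence (ATP level). Model: stable PC12, inducible Htt exon1 Q103-GFP. Inducer: tebufenozide, 100 nM final. Compounds: dose series. No G418 in medium.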
The depositor's hits bear a star; ? = inconclusive; nt = not tested or not shown; [ ] = dose if it differs, or a comment. Calls come from the whole dose curve; as a rule, active = well fitted curve in the direction sought with a large enough effect; inconclusive = small, poorly fitted or top-dose-only effect, or another doubt; inactive = no such curve, though single readings can be large; an effect the other way counts as inactive or inconclusive.

SMILES	aGal spleen mod	HttQ103 aggreg	GLA inh pH 4.5	HTT ATP protect
C[n+]1c2cc(N)ccc2cc2ccc(N)cc21	7%	10µM*	-7	-76%
C[C@@H]1CCC/C=C\[C@H]2C[C@H](O)C[C@@H]2[C@H](O)/C=C\C(=O)O1	nt	nt	nt	-62%
Nc1ccc2ccccc2c1	-9%	nt	nt	-52%
C[C@@H]1O[C@H](O[C@H]2C[C@@H](O)[C@]3(CO)[C@H]4[C@H](O)C[C@]5(C)[C@@H](C6=CC(=O)OC6)CC[C@@]5(O)[C@H]4CC[C@]3(O)C2)[C@@H](O)[C@H](O)[C@H]1O	nt	nt	nt	1%
CN1C[C@@H](CS(=O)(=O)N(C)C)C[C@H]2c3cccc4c3c(cn4C)C[C@@H]21	nt	nt	nt	6%[1.9 µM]
CCn1nc(-c2ccccc2)nc2c(=O)n(C)c(=O)nc1-2	5%	8.9µM*	-1	-42%[10 µM]
CCc1cccc(NC(=O)Cn2c(=O)oc3cc(S(=O)(=O)N4CCOCC4)ccc32)c1	4%	2.2µM*	-9	-107%
C[C@H]1CCC/C=C/C2C[C@H](O)CC2[C@H](O)/C=C/C(=O)O1 (stereo not given in full)	2%	2.8µM*	7	nt
CCN(CC)C(=O)N[C@@H]1C=C2c3cccc4[nH]cc(c34)C[C@@H]2N(C)C1	nt	nt	nt	26%[1.9 µM]
CO[C@@H](C)[C@](O)(C(=O)OC1=CCN2CC[C@H](O)[C@H]12)C(C)C	nt	nt	nt	-52%
COC(=O)C[C@](O)(CCCC(C)(C)O)C(=O)O[C@@H]1C(OC)=C[C@]23CCCN2CCc2cc4c(cc2[C@H]13)OCO4	9%	0.16µM*	4	-82%
CCOC(=O)c1ccc(NC(=O)c2c(O)[nH]c(=O)[nH]c2=O)cc1	-2%	3.5µM*	0	1%
C=C(C)[C@H]1[C@H]2OC(=O)[C@@H]1[C@]1(O)C[C@H]3O[C@]34C(=O)O[C@H]2[C@]14C	nt	nt	nt	-3%
C=C1C(=O)O[C@H]2[C@H]1[C@H](OC(=O)CC(=O)O[C@@H]1C[C@@H](C)[C@@H]3C=CC(=O)[C@@]3(C)[C@H]3OC(=O)C(=C)[C@H]13)C[C@@H](C)[C@H]1C=CC(=O)[C@]12C	-1%	21%[9.22 µM]	1	4.5µM*
CCN1C[C@@]2(C)CC[C@H](O)[C@@]34[C@@H]5C[C@H]6[C@H](O)[C@@H]5[C@](O)(C[C@@H]6OC)[C@H](C[C@@H]23)[C@H]14	nt	nt	nt	8%
O=c1cccc2n1C[C@@H]1C[C@H]2CN2CCCC[C@H]12	nt	nt	nt	-64%
CC1(C)C(=O)C=C[C@@]2(C)C1CC(O)[C@]1(C)C2CC[C@@]2(C)C(c3ccoc3)OC(=O)C3O[C@]312 (stereo not given in full)	-11%	nt	-2	0.79µM*
[Cl-].[Cl-].[Hg+2]	8%	4µM*	nt	-75%
c1ccc(CNc2c3c(nc4ccccc24)CCC3)cc1	-2%	4.5µM*	-3	-71%[10 µM]
COc1ccc(-c2cc(-c3ccccc3)[n+](C)c(-c3ccccc3)c2)cc1	18%	7.1µM*	-14	-54%[10 µM]
Cc1cc(OC(=O)c2cccs2)c2c3c(c(=O)oc2c1)CCCC3	6%	25µM*	6	29%[10 µM]
O=C1C=C2C=C[C@H]3C[C@@]2(O1)[C@H]1CCCCN31	10%[29.1 µM]	nt	-3	6.3µM*
O=C1C=C2C=C[C@H]3C[C@]2(O1)[C@@H]1CCCCN13	-2%	nt	1	nt
[Hg+][c]1ccccc1	nt	3.2µM*	nt	-99%
CC1(C)C[C@H]2C=C(C=O)[C@]3(C=O)C[C@]3(C)[C@H]2C1	-13%	8.9µM*	-5	nt
SMILES	aGal spleen mod	HttQ103 aggreg	GLA inh pH 4.5	HTT ATP protect
NC(N)=NN=C(/C=C/c1ccc([N+](=O)[O-])o1)/C=C/c1ccc([N+](=O)[O-])o1	nt	10µM*	nt	-99%
c1ccc2c(c1)OCC(C1=NCCN1)O2 (stereo not given)	-1%	17%	-4	16µM*
Cc1nc2c(=O)n(C)c(=O)nc-2n(C)n1	-2%	-6%	-18	-38%[10 µM]
Nc1ccc(Br)cc1C(=O)c1ccccc1	2%	-3%	5	-24%
COc1cc(CN2CCN(c3cc(C)ccc3C)CC2)ccc1O	0%	10µM*	-9	-161%[0.074 µM]
COC(=O)c1ccc(COc2cc(C)cc3oc(=O)c4c(c23)CCCC4)o1	0%	13%	-28	-12%[10 µM]
CC(C)CCn1c(N)c(C(=O)NCc2cccs2)c2nc3ccccc3nc21	11%	-32%	12	-39%
N[C@H](Cn1oc(=O)[nH]c1=O)C(=O)O	nt	nt	nt	-9%[1.9 µM]
C=C1C(=O)O[C@@H]2C[C@@H](C)[C@@H]3C=CC(=O)[C@@]3(C)[C@@H](OC(=O)CC(=O)O[C@H]3[C@@H]4C(=C)C(=O)O[C@@H]4C[C@@H](C)[C@@H]4C=CC(=O)[C@]43C)[C@H]12	0%	0.63µM*	-3	-97%[10 µM]
Nc1ccccc1-[n+]1c(-c2ccccc2)cc(-c2ccccc2)cc1-c1ccccc1	-1%	-19%[9.22 µM]	-6	-35%[10 µM]
O=C1C=C2C=CC3C[C@@]2(O1)C1CCCCN31 (stereo not given in full)	8%	nt	6	1.6µM*
CC1CCN(S(=O)(=O)c2ccc(NN=C(C#N)C#N)cc2)CC1	-5%	16µM*	-3	14%
Cc1ccc(N)c(C(=O)c2ccc(Br)cc2)c1	-4%	7.1µM*	-7	-25%
CNc1cc(Cl)c2nonc2c1[N+](=O)[O-]	-6%	6.3µM*	-2	-147%
N#CC(C#N)=NNc1ccc(S(N)(=O)=O)cc1	1%	-13%[9.22 µM]	-7	0%[10 µM]
CN(C)[C@@H]1C(=O)C(C(N)=O)=C(O)[C@]2(O)C(=O)C3=C(O)c4c(O)cccc4[C@@](C)(O)[C@@H]3C[C@@H]12	nt	nt	nt	-15%
c1ccc2cc(C3N4CCCN34)ccc2c1 (stereo not given)	-20%	9%	0	4µM*
COc1cc2c(cc1O)CCN[C@H]2C	nt	nt	nt	2%
C[C@@]12CC[C@H](O)C[C@@H]1CC[C@H]1[C@H]2C[C@@H](O)[C@]2(C)[C@@H](C3=CC(=O)OC3)CC[C@@]12O	nt	nt	nt	-26%
CN1/C(=C\C=C\C2=[N+](C)c3ccc4ccccc4c3C2(C)C)C(C)(C)c2ccccc21	2%	2.8µM*	5	-114%
CC(C)c1ccc(C2N3CCCN23)cc1 (stereo not given)	-7%	0%	5	nt
CC(C)[C@@]1(NC(=O)[C@@H]2C=C3c4cccc5[nH]cc(c45)C[C@@H]3N(C)C2)O[C@]2(O)[C@H]3CCCN3C(=O)[C@H](Cc3ccccc3)N2C1=O	nt	nt	nt	-6%[1.9 µM]
Cc1cc(OCC(=O)O)c2c3c(c(=O)oc2c1)CCCC3	-1%	-2%	4	-2%
Nc1c(C(=O)NCc2ccco2)c2nc3ccccc3nc2n1CCN1CCCCC1	?	3.2µM*	-6	-65%
NNc1c(C(N)=O)c2c(N)ncnc2n1[C@@H]1O[C@H](CO)[C@@H](O)[C@@H]1O	nt	nt	nt	-95%[10 µM]
CN1/C(=C\C=Nc2ccccc2)C(C)(C)c2ccccc21	-12%	-12%	1	8%
